# High-throughput results (PubChem)
# Most compounds without a hit are left out; they make up all but 2.2% or so of the library.
# aSyn rescue = alpha-synuclein toxicity inhibition in yeast; Yeast expressing alpha-synuclein, growth rescue, BacTiter-Glo, 24 h; Potency, µM (doses to about 46.1 µM), for the others: at the highest dose growth rescue (activation), most hits filed as activators; 370,000 tested, 0.14% active; note: % of control where 0% means no effect; nearly all actives have a fitted effect of over 65% in size
#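 Readout is rescue of growth in alpha-synuclein-expressing yeast, so inhibitors of toxicity appear as activators. Growth after 24 hr at 30 deg C in galactose medium is quantified by luminescence.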
# Mito fusion act = mitochondrial division inhibition or fusion activation. Potency, µM (top dose mostly 46.1 µM), without a hit: top-dose growth rescue (activation), usual class: activators. 320,000 tested, 0.23% active. S. cerevisiae fusion-defective mutant growth rescue, CellTiterGlo 48 h; note: % of control where 0% means no effect; nearly all actives have a fitted effect of over 45% in size
#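 Yeast fusion mutant, YPEG (non-fermentable carbon), compound, 48 h at 37C non-permissive; CellTiterGlo added, 10 min RT, luminescence read. Rescued growth = division inhibition.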
# FUS yeast rescue = FUS proteinopathy suppression in yeast | S. cerevisiae FUS-expressing, growth rescue, OD600, 24 h | Potency, µM (top dose mostly 76.6 µM), usual class: activators | 390,000 tested, 0.24% active;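 note: plate controls were DMSO vehicle for no effect and reference control for full effect; nearly all actives have a fitted effect of over 55% in size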
#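 Galactose (2%) drives FUS expression in yeast precultured in raffinose; seeding density OD 0.005. Test compounds incubated 24hr at 30C and 99% humidity before absorbance at 600 nm was measured.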
# TDP43 rescue = rescues yeast growth from TDP-43 toxicity. TDP-43 expressing yeast growth rescue, BacTiter-Glo, 24 h. Potency, µM (doses to about 46.1 µM), without a hit: top-dose growth rescue (activation), actives largely listed as activators. 410,000 tested, 1.8% active. AID 652104; note: % of control where 0% means no effect; nearly all actives have a fitted effect of over 50% in size
#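 Yeast expressing TDP-43 (pregrown in raffinose, seeded at OD600=0.02 in galactose medium) exposed to compounds 24 hr at 30 deg C. Growth read by BacTiter-Glo luminescence; rescue of toxicity appears as increased signal.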
# Abeta yeast res = A-beta toxicity reversal in yeast; Potency, µM (highest dose often 46.1 µM), most hits filed as activators; 410,000 tested, 0.063% active; yeast expressing A-beta42, growth rescue, OD600, 48 h; response scale: 0% DMSO, 100% iron-clioquinol control; note: nearly all actives have a fitted effect of over 55% in size
#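 Growth rescue measured by 600 nm absorbance after 48 h yeast culture at 30 C with compound. Values normalized between DMSO and an equimolar ferric chloride plus clioquinol control.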
# * hit, by the source's call; i = inactive; u = inconclusive; x = not tested or not shown; ! = not active in a repeat. Calls come from the whole dose curve; as a rule, active = well fitted curve in the direction sought with a large enough effect; inconclusive = small, poorly fitted or top-dose-only effect, or another doubt; inactive = no such curve, though single readings can be large; an effect the other way counts as inactive or inconclusive. Potency is the fitted concentration of half-maximal effect.
SMILES,aSyn rescue,Mito fusion act,FUS yeast rescue,TDP43 rescue,Abeta yeast res
Cc1cc(C(=O)Nc2nc(-c3ccccn3)cs2)ccc1[N+](=O)[O-],u,-2.3%,i,u,i
CCN(CC)C(=O)[C@H]1CC(CC(=O)NCC23CC4CC(CC(C4)C2)C3)C(=O)N2CCc3c([nH]c4ccccc34)[C@]12C (some centres not stated),u,x,i,28.2µM*,i
CCOC(=O)c1cc2c(N)c(C(=O)c3ccc(Br)cc3)sc2[nH]c1=O,-0.2%,12.0%,i,-10.1%,i
COc1ccc(S(=O)(=O)N(C)C[C@H]2Oc3ccc(NS(=O)(=O)c4ccccc4)cc3C(=O)N([C@H](C)CO)C[C@@H]2C)cc1,-0.3%,x,17.8µM*,4.2%,i
Cc1cc(N)c2ccccc2[n+]1CCCCCCCCCC[n+]1c(C)cc(N)c2ccccc21,-49.2%,2.59µM*,x,x,x
C=CCNCc1ccc(C(=O)NCCCCCCC)cc1[N+](=O)[O-],-5.4%,-8.4%,i,-1.0%,i
COc1ccccc1OCCCn1cc(C#N)c2ccccc21,0.5%,20.5%,i,35.5µM*,i
Cc1ccc(S(=O)(=O)NCCC(=O)Nc2ccc(C)cc2C(=O)c2ccccc2)cc1,19.1%,25.0%,i,22.4µM*,i
Cc1cccc(C)c1-n1ncc(C(=O)NCCCN2CCC(C)CC2)c1C1CCN(C(=O)OC(C)(C)C)CC1,x,x,i,-1.9%,i
CC[C@H]1C(c2ccc(F)cc2)=NN(c2ccccc2)[C@@H]1CO,7.3%,x,i,11.2µM*,u
C=CCN(C(=O)Cn1nc(C)n2c(cc3cc(C)ccc32)c1=O)c1ccccc1,9.9%,7.6%,u,-1.3%,x
CC(C)N(Cc1nc(-c2ccc(Cl)cc2)no1)C(=O)c1ccc(C(C)(C)C)cc1,x,x,i,12.5%,i
Clc1ccc(CNc2ncnc3nc[nH]c23)cc1,1.0%,x,x,x,x
Cc1ccc(Cc2c(-c3ccc(C)cc3)nc3ccc(Cl)cn23)cc1,0.0%,x,i,25.1µM*,i
O=C(Nc1nc(-c2ccc3c(c2)OCO3)cs1)C1COc2ccccc2O1 (configuration not stated),-0.5%,21.0%,i,11.2µM*,i
CCSc1nc(-c2ccc(OC)cc2)ccc1C#N,1.5%,6.1%,i,15.8µM*,i
CCCCOc1cccc(C(=O)NC(=S)Nc2cccnc2)c1,-0.7%,-0.3%,x,25.1µM*,i
Cc1ccc(NC(=O)C(c2ccccc2)c2ccccc2)nc1,0.3%,-10.7%,i,-4.5%,i
COc1ccc(NC(=O)c2sc3nc(N4CCCC4)c4c(c3c2N)CC(C)(C)OC4)cc1,-1.4%,12.6µM*,i,u,i
COCC#Cc1cnc2c(c1)C(=O)N([C@H](C)CO)C[C@H](C)[C@@H](CN(C)S(=O)(=O)c1ccccc1)O2,0.6%,x,i,0.0%,i
Cc1cc(N/N=C/c2cccc([N+](=O)[O-])c2)nc(-n2nc(C)cc2C)n1,-5.9%,-14.6%,i,13.8%,i
Cc1cc(=O)n(Cc2ccccc2)c2ccccc12,2.9%,-5.2%,i,25.3%,i
O=C(COc1ccccc1)Nc1nc(-c2cccnc2)cs1,-8.0%,3.6%,u,10µM*,i
CCN(CC)c1ccc(NC(=O)CCc2c(C)nc3ncnn3c2C)c(C)c1,x,x,i,-19.1%,i
CC(C)C(NS(=O)(=O)c1ccccc1)C(=O)N1CCN(C(=O)c2ccco2)CC1 (configuration not stated),-1.2%,0.8%,x,10.0%,i
SMILES,aSyn rescue,Mito fusion act,FUS yeast rescue,TDP43 rescue,Abeta yeast res
COc1[nH]c(/N=C/c2ccco2)c(C#N)c1C#N,-8.7%,x,x,x,x
COc1ccc(N2CCN(C(=O)c3cc4c(-c5cccc(OC)c5)nn(C)c4s3)CC2)cc1,0.3%,-5.5%,u,15.8µM*,i
Cc1ccc(-c2cc(=O)[nH][nH]2)c(C)c1,-8.4%,-2.0%,i,-4.4%,i
Cc1ccc(-c2nc(NC(=O)CSc3ncnc4sc5c(c34)CCC(C)C5)ns2)cc1 (configuration not stated),x,x,i,-1.3%,i
N#Cc1ccc(-c2nc3ccc(Cl)cn3c2Cc2cccc(F)c2)cc1,-0.7%,x,i,0.0%,i
CCOC(=O)c1c(C)n(C)c2ccc(OCC(O)Cn3nc(C)c(Br)c3C)cc12 (configuration not stated),18.7%,u,u,15.8µM*,i
Cc1cccc(C(c2sc3nc(-c4ccco4)nn3c2O)N2CCN(c3ccccc3F)CC2)c1 (configuration not stated),x,x,i,24.8%,i
O=C(COc1ccccc1)Nc1nc(-c2ccncc2)cs1,-10.6%,-2.1%,i,17.8%,i
O=C(CN1C(=O)CC(c2ccco2)Sc2ccccc21)Nc1ccccc1F (configuration not stated),7.8%,20.6%,i,31.6µM*,i
CN(CC(=O)Nc1ccccc1Br)C(=O)CCSc1ccc(F)cc1,11.5%,8.7%,i,14.1µM*,i
O=C1CCC[C@@H]2Cc3[nH]c4c(Cl)ccc(Cl)c4c3[C@@H]3CCN1[C@H]23,14.9%,2.4%,i,28.2µM*,i
CCn1c(-c2csc3ccccc23)n[nH]c1=S,2.2%,1.5%,x,22.4µM*,i
CCOc1ccccc1NC(=O)C1CCCC1,0.1%,x,i,0.2%,i
COc1ccc(C(=O)/C(=C\c2sccc2C)c2nc3ccccc3o2)cc1,x,8.2%,x,x,x
O=C1C2C=CC=CC2=NC(=S)N1CCN1CCC(=C(c2ccc(F)cc2)c2ccc(F)cc2)CC1 (configuration not stated),-14.2%,5.8µM*,x,x,x
Cc1ccc(N(CC(=O)N2CCN(c3ccc(F)cc3)CC2)S(=O)(=O)c2c(C)noc2C)cc1,1.0%,10.2%,i,15.8µM*!,u
CCCN(CC1CC1)C(=O)CNc1nnnn1-c1ccccc1,x,x,i,x,x
CN1CCC(NC(=O)c2cc(-c3cccc(Br)c3)nc3ccccc23)CC1,-1.2%,-6.8%,i,-8.1%,i
Cc1cc(C)n(CC(=O)Nc2cccc(C(F)(F)F)c2)n1,0.3%,3.0%,i,8.1%,i
CC(C)N(C(=O)[C@H]1CC(CC(=O)NCc2ccco2)C(=O)N2CCc3c([nH]c4ccccc34)[C@]12C)C(C)C (some centres not stated),8.1%,x,i,24.5%,i
CC(=NNC(=O)c1cccc(S(=O)(=O)N2CCOCC2)c1)c1ccc(Cl)cc1,-6.8%,x,i,-9.0%,i
COc1ccccc1CC(=O)Nc1ccc2nc(Nc3cccc(C(F)(F)F)c3)cc(C)c2c1,x,x,u,12.6µM*,i
